Experimental data reported in PubChem BioAssay (NCATS).
Where “and” joins values, the source holds several entries; their conditions need not be identical. Identical values can stand only once. Results filed as inconclusive are left out. Calls of active or inactive are those of the source. Unless noted, calls come from the whole dose curve; as a rule, active = well fitted curve in the direction sought with a large enough effect; inconclusive = small, poorly fitted or top-dose-only effect, or another doubt; inactive = no such curve, though single readings can be large; an effect the other way counts as inactive or inconclusive. Peptide text beside a SMILES is read from it.

Key:
[1] = AP1 Signaling Pathway (AID 357; active = well fitted curve in either direction with a large enough effect, not every such curve was filed as active;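 note: ME-180 reporter cells stimulated with EGF at its EC50 level; % is set by controls: 0 for no effect and ±100 for the full control effect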)
Method in brief: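 Cells are seeded overnight, exposed to compound titrations and an EC50 level of EGF for 5 hours at 37 °C, then loaded with CCF4 dye for 2.5 hours. Beta-lactamase activity under the AP-1 element is read as a blue/green ratio.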

[2] = target: Cytochrome P450 1A2 (Homo sapiens) (UniProt P05177); test: p450-cyp1a2 (AID 410; calls by dose curve; note: potency is the fitted concentration of half-maximal effect;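 for activity change, negative = inhibition: -100% = full effect of reference inhibitor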)
Method in brief: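 Luminescent readout of luciferin formed from Luciferin-ME by human CYP1A2; data normalized against complete inhibition by 57 uM furafylline. Enzyme 20nM, substrate 100uM at Km, 100mM KPO4 buffer, 60 min reaction at room temperature.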

[3] = target: Glucocorticoid receptor (Homo sapiens) (UniProt P04150); test: GR-GFP Redistribution (AID 450;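 active = compounds whose dose series gives a full or clear partial fitted curve of increased nuclear translocation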; note: potency is the fitted concentration of half-maximal effect); conditions: U2OS GR-GFP nuclear translocation, laser cytometry, 2 h
[4] = target: Glucocorticoid receptor (Homo sapiens) (UniProt P04150); test: GR-EFC Redistribution (AID 451; calls by dose curve; note: potency is the fitted concentration of half-maximal effect); conditions: CHO-K1 GR-EFC translocation, beta-gal luminescence, 2 h
Method in brief: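 CHO-K1 cells stably expressing nuclear-localized β-gal enzyme acceptor and GR fused C-terminally to the enzyme donor fragment; ligand-driven nuclear translocation restores β-gal by complementation. Compounds titrated up to 46 uM final, 2 h at 37 °C; luminescence read.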

[5] = target: Mitogen-activated protein kinase 10 (Mus musculus) (UniProt Q61831); test: JNK3 AlphaScreen Assay (AID 530; active = well fitted curve in either direction with a large enough effect, not every such curve was filed as active;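 note: kinase came from lysate of stimulated human HepG2 cells; signal reports phosphorylation of biotinylated GST-cJun 1-79 at Ser73 with 10 µM ATP; % is set by controls: 0 for no effect and ±100 for the full control effect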)
Method in brief: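 Inhibitors reduce antibody binding to phosphorylated biotin-cJun, lowering AlphaScreen luminescence. Lysates from HepG2 cells pre-activated by IL-1beta plus TNF-alpha supplied JNK3; compounds were titrated.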

[6] = target: 3',5'-cyclic-AMP phosphodiesterase 4B (Homo sapiens) (UniProt Q07343); test: qHTS Assay for Inhibitors of PDE-IV (AID 607; active = well fitted activation curve with a large enough effect in the main read-out, with a control signal flat, not every such curve was filed as active; note: % of control where 0% means no effect)
Method in brief: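 The readout is membrane depolarisation from a cAMP-sensing CNG channel, detected with a potential dye at ex 535/em 590. Cells were HEK293-derived (endogenous PDE-IV) at 1000 cells/well, titrated up to 22.9 uM final.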

[7] = NFAT Signaling Pathway (AID 444; active = well fitted curve in either direction with a large enough effect, not every such curve was filed as active;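 note: carbachol stimulus at about its EC50 of 1 µM final; % is set by controls: 0 for no effect and ±100 for the full control effect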); conditions: Jurkat NFAT-bla M1, carbachol, beta-lactamase ratio, 5 h; at 17.2 µM (top of the series)
Method in brief: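 Jurkat cells carrying an NFAT-driven β-lactamase reporter and co-transfected muscarinic M1 receptor were treated with compound plus carbachol (1 uM final, an EC50 level) for 5 h at 37 °C. CCF4 loading followed for 1 h at RT; 460/530 nm ratio gave %activity.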

[8] = Cell Viability - Jurkat (AID 426;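 active = dose-dependent loss of cell ATP signal giving a full or clear fitted curve, ranked by lower potency value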; note: potency is the fitted concentration of half-maximal effect); conditions: qHTS
Method in brief: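 qHTS, 1536-well; Jurkat E6-1, 5000 cells/well, complete medium; cpd 40 hr, 37 °C; CellTiter-Glo 20 min RT; luminescence. AC50 by Hill fit.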

[9] = Cell Viability - HepG2 (AID 433; calls by dose curve;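 note: potency is the fitted concentration of half-maximal effect; potency for ATP loss meaning cytotoxicity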); conditions: qHTS
Method in brief: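 ATP luminescence (CellTiter-Glo) after 40 h compound exposure, 37 °C, HepG2, 1500 cells/well, complete medium. Normalized: DMSO = basal, 100 uM tamoxifen = 100% inhibition. AC50 via standard Hill equation.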

[10] = Cell Viability - NIH 3T3 (AID 541);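 note: plate controls were DMSO alone for no effect and tamoxifen positive control for full effect; nearly all actives have a fitted effect of over 25% in size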
Method in brief: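 Luminescent ATP signal (CellTiter-Glo) served as the viability read-out after NIH 3T3 cells were exposed to compounds over a concentration range for 40 hr at 37 °C. Hill-equation modelling of concentration-response data gave AC50.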

[11] = Cell Viability - HUV-EC-C (AID 542); note: nearly all actives have a fitted effect of over 35% in size; note: potency is the fitted concentration of half-maximal effect; for activity change, negative = cytotoxicity: % is set by controls: 0 for no effect and ±100 for the full control effect
Method in brief: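 qHTS cytotoxicity: HUV-EC-C, 1000 cells/well, 5 hr settle, compound 40 hr 37 °C, CellTiter-Glo, luminescence. AC50 via Hill equation.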

[12] = Cell Viability - H-4-II-E (AID 543); note: nearly all actives have a fitted effect of over 35% in size; note: potency is the fitted concentration of half-maximal effect
Method in brief: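 Luminescent ATP signal (CellTiter-Glo) served as the viability read-out, with cytotoxicity seen as a concentration-dependent ATP drop. Cells were treated for 40 hours in complete medium. AC50 values derive from Hill-equation modelling.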

[13] = Cell Viability - SH-SY5Y (AID 544); conditions: SH-SY5Y neuroblastoma cell viability; at 92.2 µM (top of the series);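 note: 0% = DMSO alone and -100% = 100 µM tamoxifen; nearly all actives have a fitted effect of over 55% in size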
Method in brief: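 Luminescent ATP read-out (CellTiter-Glo) measures loss of viable SH-SY5Y neuroblastoma cells after 40 hr compound exposure at 37 °C. AC50 values derive from standard Hill modelling of qHTS concentration-response data.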

[14] = Cell Viability - Mesenchymal (AID 546); conditions: mesenchymal cells viability, qHTS; at 91.7 µM (top of the series);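 note: cells exposed to compound for 40 hours before reading; 0% = DMSO only and -100% = 100 µM tamoxifen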
Method in brief: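 Normal human renal glomerulus-derived kidney mesenchymal cells, 1000 per well in complete medium, were treated with compounds for 40 hr at 37 °C. Viability was read as intracellular ATP by CellTiter-Glo luminescence; AC50 values came from Hill-equation fits of qHTS concentration-response data.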

[15] = Cell Viability - BJ (AID 421; calls by dose curve;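 note: potency is the fitted concentration of half-maximal effect; cells exposed to compound for 40 hours at 37 °C before readout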); conditions: BJ fibroblast viability, qHTS
Method in brief: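 Cytotoxicity in human BJ foreskin fibroblasts is scored as loss of cellular ATP after a 40-hour exposure, measured by luciferase luminescence. Controls are DMSO and 100 uM tamoxifen.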

[16] = Cell Viability - MRC5 (AID 434; calls by dose curve;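 note: potency is the fitted concentration of half-maximal effect; potency reflects cytotoxicity seen as loss of intracellular ATP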); conditions: MRC5 lung fibroblast viability, qHTS
Method in brief: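 MRC5 normal human lung fibroblasts (1500/well) were treated with compounds for 40 hr at 37 °C in complete medium, and viable cells were measured as intracellular ATP by CellTiter-Glo luminescence. AC50 came from Hill fits, normalized to DMSO and 100 uM tamoxifen.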

[17] = Cell Viability - SK-N-SH (AID 435; calls by dose curve; note: potency is the fitted concentration of half-maximal effect); conditions: SK-N-SH neuroblastoma cell viability qHTS
Method in brief: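 CellTiter-Glo ATP luminescence, 20 min RT read; cells pre-plated 5 hr, compound 40 hr at 37 °C, 1500 cells/well, complete medium. Normalized DMSO = 0, 100 uM tamoxifen = 100% inhibition; Hill-fit AC50.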

[18] = Cell Viability - N2a (AID 540); conditions: N2a mouse neuroblastoma cell viability; at 92.2 µM (top of the series);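 note: plate controls were DMSO alone for no effect and tamoxifen control for full effect; nearly all actives have a fitted effect of over 45% in size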
Method in brief: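 Luminescent ATP signal (CellTiter-Glo, 20 min at room temperature) served as the viability read-out after N2a cells were treated with compounds for 40 hours at 37 °C. Concentration-response data were fitted to the Hill equation for AC50.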

[19] = Cell Viability - Renal Proximal Tubule (AID 545);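 note: 0% = DMSO only and -100% = 100 µM tamoxifen; nearly all actives have a fitted effect of over 40% in size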
Method in brief: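 Rat kidney proximal tubule cells, freshly isolated; 1000 cells/well, 5 hr settle, compound 40 hr 37 °C. CellTiter-Glo 20 min RT, luminescence read. AC50 by standard Hill fit.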

Chain of Glucocorticoid receptor (Homo sapiens) (P04150 whole entry, looked up, the tested form may be a part): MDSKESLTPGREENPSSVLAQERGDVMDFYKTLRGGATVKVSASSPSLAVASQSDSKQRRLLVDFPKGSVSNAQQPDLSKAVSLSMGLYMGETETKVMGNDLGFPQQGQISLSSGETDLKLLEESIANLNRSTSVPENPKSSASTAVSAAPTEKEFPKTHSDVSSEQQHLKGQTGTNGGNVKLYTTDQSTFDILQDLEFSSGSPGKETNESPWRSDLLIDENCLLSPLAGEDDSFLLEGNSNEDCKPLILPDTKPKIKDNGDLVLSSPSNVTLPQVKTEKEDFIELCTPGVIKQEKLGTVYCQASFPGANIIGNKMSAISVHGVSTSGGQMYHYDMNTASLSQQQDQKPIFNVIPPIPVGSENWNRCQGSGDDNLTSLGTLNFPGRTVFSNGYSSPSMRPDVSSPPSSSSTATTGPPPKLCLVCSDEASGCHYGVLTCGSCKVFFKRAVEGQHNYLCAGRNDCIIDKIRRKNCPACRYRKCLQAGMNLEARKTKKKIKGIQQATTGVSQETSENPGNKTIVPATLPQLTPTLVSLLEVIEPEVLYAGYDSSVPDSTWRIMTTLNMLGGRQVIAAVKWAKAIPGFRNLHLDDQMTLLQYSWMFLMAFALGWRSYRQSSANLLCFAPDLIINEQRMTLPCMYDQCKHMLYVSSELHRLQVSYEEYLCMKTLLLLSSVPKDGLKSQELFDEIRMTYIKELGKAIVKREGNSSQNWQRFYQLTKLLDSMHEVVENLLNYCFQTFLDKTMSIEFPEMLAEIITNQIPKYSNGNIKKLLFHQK
Chain of Cytochrome P450 1A2 (Homo sapiens) (P05177 whole entry, looked up): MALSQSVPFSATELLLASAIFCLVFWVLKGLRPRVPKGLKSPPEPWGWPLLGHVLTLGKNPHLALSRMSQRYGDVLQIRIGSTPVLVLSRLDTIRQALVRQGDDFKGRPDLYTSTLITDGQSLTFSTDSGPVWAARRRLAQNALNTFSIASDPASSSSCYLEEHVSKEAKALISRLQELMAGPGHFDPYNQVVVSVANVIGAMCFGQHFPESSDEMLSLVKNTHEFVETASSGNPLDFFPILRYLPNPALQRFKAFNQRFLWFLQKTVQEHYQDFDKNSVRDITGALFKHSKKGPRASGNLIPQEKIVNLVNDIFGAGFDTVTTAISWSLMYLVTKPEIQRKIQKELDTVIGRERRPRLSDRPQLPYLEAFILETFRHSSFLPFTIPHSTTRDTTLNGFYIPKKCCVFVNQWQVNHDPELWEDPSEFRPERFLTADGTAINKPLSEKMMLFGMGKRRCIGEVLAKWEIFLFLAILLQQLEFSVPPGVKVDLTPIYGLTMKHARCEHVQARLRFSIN
Chain of 3',5'-cyclic-AMP phosphodiesterase 4B (Homo sapiens) (Q07343 whole entry, looked up): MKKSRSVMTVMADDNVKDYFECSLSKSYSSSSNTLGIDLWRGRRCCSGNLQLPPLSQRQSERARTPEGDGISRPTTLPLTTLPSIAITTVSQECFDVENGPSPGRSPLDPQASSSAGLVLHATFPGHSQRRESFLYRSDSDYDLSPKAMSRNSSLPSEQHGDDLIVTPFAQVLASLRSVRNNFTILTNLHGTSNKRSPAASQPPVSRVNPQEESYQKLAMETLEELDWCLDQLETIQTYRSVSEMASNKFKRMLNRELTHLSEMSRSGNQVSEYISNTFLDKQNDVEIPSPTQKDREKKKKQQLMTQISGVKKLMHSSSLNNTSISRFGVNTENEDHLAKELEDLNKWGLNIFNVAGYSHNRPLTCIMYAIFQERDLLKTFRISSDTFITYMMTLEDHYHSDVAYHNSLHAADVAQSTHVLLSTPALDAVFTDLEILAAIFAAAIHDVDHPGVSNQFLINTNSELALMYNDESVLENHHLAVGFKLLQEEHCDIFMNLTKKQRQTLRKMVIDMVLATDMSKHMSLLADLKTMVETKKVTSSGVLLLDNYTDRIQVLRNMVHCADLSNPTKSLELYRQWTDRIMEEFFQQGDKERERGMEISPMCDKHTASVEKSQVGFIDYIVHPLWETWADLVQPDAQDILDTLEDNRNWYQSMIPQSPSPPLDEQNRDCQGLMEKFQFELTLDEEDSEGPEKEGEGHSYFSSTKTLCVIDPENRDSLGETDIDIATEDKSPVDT

O=C1CSC2(CCN(CCCN3c4ccccc4Sc4ccc(Cl)cc43)CC2)N1
inactive: outcome [1] | Potency [3] > 46 µM | Potency [4] > 9.22 µM | activity change, negative = inhibition [5] -6.21% [at 11.4 µM] | outcome [6]
active: Potency [2] 3.16 µM

COC(=O)CCC(=O)CN
inactive: outcome [1] | Potency [3] > 20.6 µM

COC(=O)C1=C(C)NC(C)=C(C(=O)OCCCN2CCC(c3ccccc3)(c3ccccc3)CC2)[C@H]1c1cccc([N+](=O)[O-])c1
inactive: Potency [3] > 46 µM | Potency [4] > 46 µM | outcome [5] | outcome [6]

CC(=O)N[C@@H](CC(=O)O)C(=O)N[C@@H](CCC(=O)O)C(=O)O (Ac-Asp-Glu-OH)
inactive: Potency [2] | activity change, negative = inhibition [7] -12.3% | Potency [3] > 20.6 µM and > 46 µM | Potency [4] > 20.6 µM and > 46 µM | outcome [5] | outcome [6]

CC(C)N=c1cc2n(-c3ccc(Cl)cc3)c3ccccc3nc-2cc1Nc1ccc(Cl)cc1
active: activity change, negative = inhibition [7] -120%
inactive: Potency [2] | Potency [3] > 20.6 µM | Potency [4] > 20.6 µM | outcome [6]

CC(C)(C)C(=O)OCOC(=O)[C@@H]1N2C(=O)[C@@H](N=CN3CCCCCC3)[C@H]2SC1(C)C
inactive: outcome [1] | outcome [5] | outcome [6]

CC(C)(C)NC(=O)[C@@H]1C[C@@H]2CCCC[C@@H]2CN1C[C@@H](O)[C@H](Cc1ccccc1)NC(=O)[C@H](CC(N)=O)NC(=O)c1ccc2ccccc2n1
inactive: outcome [5] | outcome [10]
active: Potency [8] 46.4 µM | Potency [9] 65.4 µM | Potency [11] 50.1 µM | Potency [12] 50.1 µM | viability change, negative = cytotoxic [13] -93.9% | activity change, negative = cytotoxicity [14] -97.1%

Cc1ccccc1
inactive: Potency [15] > 92 µM | Potency [8] > 92 µM | Potency [9] > 92 µM | Potency [16] > 92 µM | Potency [17] > 92 µM | outcome [5] | activity change, negative = cytotoxicity [18] 5.04% and 4.17% | outcome [10] | Potency [11] | Potency [12] | viability change, negative = cytotoxic [13] -8.19% and -6.58% | outcome [19] | activity change, negative = cytotoxicity [14] 6.68% and 3.68%

Nc1ccn([C@H]2CS[C@@H](CO)O2)c(=O)n1
inactive: Potency [15] > 92 µM | Potency [8] > 92 µM | Potency [9] > 92 µM | Potency [16] > 92 µM | Potency [17] > 92 µM | outcome [5] | activity change, negative = cytotoxicity [18] -5.31% | outcome [10] | Potency [11] | Potency [12] | viability change, negative = cytotoxic [13] 1.14% | outcome [19] | activity change, negative = cytotoxicity [14] 7.61%

CC1=C(/C=C/C(C)=C/C=C/C(C)=C/CO)C(C)(C)CCC1
inactive: Potency [15] > 92 µM | Potency [9] > 92 µM | Potency [16] > 92 µM | Potency [11] | activity change, negative = cytotoxicity [14] -3.42%
active: activity change, negative = cytotoxicity [18] -116%

CC(O)CO (stereo not drawn)
inactive: Potency [15] > 92 µM | Potency [8] > 92 µM | Potency [9] > 92 µM | Potency [16] > 92 µM | Potency [17] > 92 µM | outcome [5] | activity change, negative = cytotoxicity [18] -4.29% and -9.5% | outcome [10] | Potency [11] | Potency [12] | viability change, negative = cytotoxic [13] -13.2% and -4.54% | outcome [19] | activity change, negative = cytotoxicity [14] 1.55% and 7.01%

O=CCCCC=O
inactive: Potency [15] > 92 µM | Potency [9] > 92 µM | Potency [16] > 92 µM | outcome [5] | Potency [11] | outcome [19] | activity change, negative = cytotoxicity [14] -29.7%
active: Potency [8] 6.45 µM

CC1=C2[C@@H]([C@H](C)CC[C@H]2/C=C(\C)C(=O)O)[C@H](O)C1
inactive: Potency [15] > 92 µM | Potency [8] > 92 µM | Potency [9] > 92 µM | Potency [16] > 92 µM | Potency [17] > 92 µM | outcome [5] | activity change, negative = cytotoxicity [18] 6.2% | outcome [10] | Potency [11] | Potency [12] | viability change, negative = cytotoxic [13] -4.63% | outcome [19] | activity change, negative = cytotoxicity [14] 8.87%

CCCCCCCC(=O)O
inactive: Potency [15] > 92 µM | Potency [8] > 92 µM | Potency [9] > 92 µM | Potency [16] > 92 µM | Potency [17] > 92 µM | outcome [5] | activity change, negative = cytotoxicity [18] -0.485% and -3.97% | outcome [10] | Potency [11] | Potency [12] | viability change, negative = cytotoxic [13] 0.495% and -6.94% | outcome [19] | activity change, negative = cytotoxicity [14] 4.9% and 1.62%
